According to PubChem BioAssay:

These molecules were tested against Torsin-1A-interacting protein 2 (Homo sapiens) (UniProt Q8NFQ8) (assay: LULL1 binders on small-molecule microarray, primary screen, cell lysate, human LULL1 lysate, 635/667 nm fluorescence (AID 1092;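 further: probe is lysate of COS7 cells overexpressing human LULL1; score merges per-feature 667 nm fluorescence with signal-to-noise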)). Settings: hLULL1 lysate binding, 635 nm fluorescence, higher = more signal.
Sequence of Torsin-1A-interacting protein 2 (Homo sapiens) (Q8NFQ8 whole entry, looked up): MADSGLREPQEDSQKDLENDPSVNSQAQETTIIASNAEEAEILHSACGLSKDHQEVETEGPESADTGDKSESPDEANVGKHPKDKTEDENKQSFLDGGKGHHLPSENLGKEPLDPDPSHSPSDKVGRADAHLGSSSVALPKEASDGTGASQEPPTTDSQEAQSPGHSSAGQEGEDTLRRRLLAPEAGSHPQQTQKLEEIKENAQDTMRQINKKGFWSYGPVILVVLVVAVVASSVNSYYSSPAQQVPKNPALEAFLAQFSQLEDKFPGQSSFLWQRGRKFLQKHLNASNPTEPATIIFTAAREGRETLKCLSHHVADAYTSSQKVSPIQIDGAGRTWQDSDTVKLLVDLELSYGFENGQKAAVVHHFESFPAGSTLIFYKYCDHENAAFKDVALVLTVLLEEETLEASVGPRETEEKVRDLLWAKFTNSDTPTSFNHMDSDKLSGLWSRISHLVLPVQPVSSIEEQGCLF
With `CCOC(=O)NN=C1C[C@@H](O)[C@@H](O)[C@@H]2[C@@H]3C(=O)N([C@@H](C)c4ccccc4)C(=O)[C@@H]3CC[C@@H]12` the composite z-score was -0.0284.
Molecule `COC(=O)[C@@H]1CC[C@H](C)[C@@H](c2ccc(C)cc2)N1C(=O)c1ccc(C=NO[C@@H](C)c2cn([C@H](CO)Cc3ccccc3)nn2)cc1` has a composite z-score of 1.57.
Molecule `O=C1CCCC=C1C(O)CCOC(c1ccccc1)(c1ccccc1)c1ccccc1` (stereo not given) has a composite z-score of -0.626.
Molecule `COC(=O)CC=C[C@@H](C)[C@@H]1C=C[C@H](O)[C@@H](CO)O1` has a composite z-score of 0.296.
Work on `C[C@@H](ON=C1[C@H]2CCn3c(=O)n(-c4ccccc4)c(=O)n3[C@H]2[C@H](O)[C@@H]2O[C@H]12)c1cn([C@@H]2COC[C@H]2O)nn1` yielded a composite z-score of -0.219.
For `CO[C@@H]1COC(=O)[C@H](CCSC)NC(=O)CC=C[C@@H](C)COC(=O)CCC[C@H]1C`, the composite z-score was -0.86.
`COc1cccc([C@@H]2Oc3ccc(OC)cc3C(=O)[C@H]2O)c1` showed a composite z-score of 0.704.
`C=CC1=C[C@H](O)[C@@H]2O[C@@H]2C12OCCCO2` was tested, and the composite z-score was -0.119.
Work on `CCOC(=O)NN=C1C[C@@H](O)[C@@H](O)[C@@H]2[C@@H]3C(=O)N(Cc4ccccc4)C(=O)[C@@H]3CC[C@H]12` yielded a composite z-score of -0.308.
Work on `COC(=O)[C@@H]1CC[C@H](C)[C@@H](c2ccc(C)cc2)N1C(=O)c1ccc(C=NO[C@H](C)c2cn([C@H](CO)Cc3ccccc3)nn2)cc1` yielded a composite z-score of 0.6.
Work on `COc1cc(O)c(C(=O)C=Cc2ccc3c(c2)OCO3)c(OC)c1` yielded a composite z-score of -0.862.
In the case of `CCOC(=O)[C@H](CC(C)C)NC(=O)CCC1CC(OC(=O)NCc2cccc3ccccc23)CC2(CCCC(COC(=O)NCC3CCCCC3)O2)O1` (stereo not given in full), the composite z-score is reported as 1.11.
For `Cc1cc2c(c(=O)o1)[C@@H](O)[C@H]1O[C@H]1C2=O`, the composite z-score was 0.0376.
`Cc1ccc(S(=O)(=O)NC(CCc2ccccc2)CC(=O)C(C)(C)C)cc1` (stereo not given) showed a composite z-score of 0.69.
Molecule `C[C@@H](c1ccccc1)N1C(=O)[C@H]2[C@H]3[C@H](O)[C@H](O)CC(=NO[C@@H]4O[C@H](CO)[C@@H](O)[C@H](O)[C@H]4O)[C@@H]3CC[C@H]2C1=O` has a composite z-score of 0.652.
In the case of `CCN1C(=O)[C@@H]2[C@H]3C(=CC[C@@H]2C1=O)C1(OCCCO1)[C@H]1O[C@H]1[C@H]3O`, the composite z-score is reported as 0.899.
`CCOC(=O)[C@H](CC(C)C)NC(=O)CCC1CC(OC(=O)NCc2cccc3ccccc23)CC2(CCCC(COC(=O)NCCCN3CCCC3=O)O2)O1` (stereo not given in full) showed a composite z-score of 1.68.
`CC(=O)OC[C@H]1OC(ON=CC[C@@H]2C=C[C@H](OC(C)=O)[C@@H](COC(C)=O)O2)[C@H](OC(C)=O)[C@@H](OC(C)=O)[C@@H]1OC(C)=O` (stereo not given in full) was tested, and the composite z-score was 0.828.
`COc1ccc(O[C@@H]2[C@H](O)CO[C@@H]2C=Cc2ccccc2)cc1` was tested, and the composite z-score was 0.11.
In the case of `O=C1[C@H]2[C@H]3[C@H](O)[C@H](O)CC(=NOC[C@@H](O)COCc4ccco4)[C@H]3CC[C@H]2C(=O)N1C[C@@H]1CCCO1`, the composite z-score is reported as -0.884.
For `CC(C)=CCCC(C)=CCON=C1C[C@@H](O)[C@@H](O)[C@@H]2[C@@H]3C(=O)N(C(C)(C)C)C(=O)[C@@H]3CC[C@@H]12`, the composite z-score was 0.197.
With `C#CCCCON=C1C[C@@H](O)[C@@H](O)[C@@H]2[C@@H]3C(=O)N(CCC(=O)OCC)C(=O)[C@@H]3CC[C@H]12` the composite z-score was 1.28.
In the case of `C[C@H]1CC[C@H]2C(=O)O[C@H](COc3ccc(C(C)(C)C)cc3)CN2[C@@H]1c1ccc(Br)cc1`, the composite z-score is reported as 0.55.
`CC(C)=CCCC(C)=CCON=C1C[C@@H](O)[C@@H](O)[C@@H]2[C@@H]3C(=O)N(c4cccc(Oc5ccccc5)c4)C(=O)[C@@H]3CC[C@@H]12` gave a composite z-score of 1.15.
With `COc1ccc(O[C@H]2C=C[C@@H](c3ccccc3)O[C@@H]2COC(=O)CCC(C)=NOC(C)CN2CCCc3nc(C)c(C)cc32)cc1` (stereo not given in full) the composite z-score was 1.36.
`COC(=O)[C@H](C)NC(=O)CCC1CC(OC(=O)NCc2cccc3ccccc23)CC2(CCCC(COC(=O)NCC(c3ccccc3)c3ccccc3)O2)O1` (stereo not given in full) was tested, and the composite z-score was 2.99.
`C=COC[C@@H]1CN2[C@@H](CC[C@@H](C)[C@@H]2c2ccc(Br)cc2)C(=O)O1` was tested, and the composite z-score was 0.0749.
Molecule `CCOC(=O)[C@H](CC(C)C)NC(=O)CCC1CC(OC(=O)NCc2cccc3ccccc23)CC2(CCCC(COC(=O)NCCC(C)C)O2)O1` (stereo not given in full) has a composite z-score of 0.691.
`CCOC(=O)[C@H](Cc1ccccc1)NC(=O)CCC1CC(OC(=O)NCCc2ccc(F)cc2)CC2(CCCC(COC(=O)NCCc3ccccc3OC)O2)O1` (stereo not given in full) showed a composite z-score of 2.18.
`CO[C@H](C1CCCCC1)[C@H](C)C=CCC(=O)OCCCc1ccccc1` was tested, and the composite z-score was -0.242.
